The text below walks through data of PubChem BioAssay (Tox21).

A number with no mark means an inactive call. Records with an inconclusive call do not appear. Active and inactive are the calls of the source. Unless noted, the call rests on the fitted dose curve; in most records, active means well fitted curve in the direction sought with a large enough effect in the repeat runs; inconclusive means weak or mixed curves; inactive means no such curve, though single readings can be large; an effect the other way counts as inactive or inconclusive.

Test [1] is described as follows: qHTS assay to identify small molecule antagonists of the estrogen receptor alpha (ER-alpha) signaling pathway using the BG1 cell line in the presence of 0.1 nM 17-beta-estradiol - cell viability counter screen (AID 1259241). Further: nearly all actives have a fitted effect of over 40% in size. Summed up: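 VM7Luc4E2 cells (endogenous ER-alpha, 4×ERE-luciferase), hormone-starved 5 days in charcoal-stripped FBS, were treated with compounds plus 0.1 nM 17beta-estradiol for 22 hr at 37C; viability read in same wells as CellTiter-Fluor live-cell protease fluorescence.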
A general note: In qHTS, concentration-response curves come from the screen itself.

Test [2] is described as follows: qHTS assay to identify small molecule antagonists of the androgen receptor (AR) signaling pathway using the MDA cell line in the presence of 0.5 nM R1881 - cell viability counter screen (AID 1259242). Further: nearly all actives have a fitted effect of over 45% in size. An outline of the steps: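 Live-cell protease fluorescence, CellTiter-Fluor, 30 min at 37C. Cells: MDA-kb2, 3,000/well, preincubated 5 hr. Compounds plus 0.5 nM R1881 final, 16 hr, 37C, 0% CO2.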

Test [3] concerns the target Androgen receptor (Homo sapiens) (UniProt P10275). The test can be described thus: qHTS assay to identify small molecule antagonists of the androgen receptor (AR) signaling pathway using the MDA cell line in the presence of 0.5 nM R1881 (AID 1259243). Further: nearly all actives have a fitted effect of over 50% in size. Further: potency means the concentration at half of the fitted maximal effect. Summed up: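 MDA-kb2, MMTV-luc (AR/GR elements); 3,000 cells/well; cpd + 0.5 nM R1881 final; 16 hr 37C, 0% CO2; ONE-Glo 30 min RT; luminescence.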

Test [4] has as its target Estrogen receptor (Homo sapiens) (UniProt P03372). The experiment in a line: qHTS assay to identify small molecule antagonists of the estrogen receptor alpha (ER-alpha) signaling pathway using the BG1 cell line in the presence of 0.1 nM 17-beta-estradiol (AID 1259244). Further: nearly all actives have a fitted effect of over 50% in size. Summed up: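 Luminescence after ONE-Glo (30 min, room temperature) measured ERE-luciferase activity in VM7Luc4E2 cells treated 22 h with compound and 0.1 nM final 17beta-estradiol as stimulator.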

Test [5] can be described thus: qHTS assay to identify small molecule HDAC inhibitors (AID 1259364). Further: potency means the concentration at half of the fitted maximal effect.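 Further: wild-type HCT-116 cells with endogenous class I/II HDAC activity; nearly all actives have a fitted effect of over 45% in size.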 On activity change, negative = inhibition: top concentration of the series differs between compounds. An outline of the steps:
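HCT-116 (wild type), 1,500 cells/well, overnight; compound 2 hr 37C 5% CO2; HDAC-Glo I/II reagent 30 min RT; luminescence readout.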

A short description of test [6]: qHTS assay to identify small molecule HDAC inhibitors - cell viability counter screen (AID 1259365). Further: series mostly up to about 92 µM; nearly all actives have a fitted effect of over 50% in size. Summed up: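 Wild-type HCT-116 cells were seeded at 1,500 per well, incubated overnight at 37 C, then exposed to compounds in DMSO for 2hr. Viability was read by CellTiter-Glo luminescence after 30min at room temperature.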
The nature of test [7]: qHTS assay to identify small molecule agonists of the sonic hedgehog signaling (Shh) pathway - cell viability counter screen (AID 1259366). Further: nearly all actives have a fitted effect of over 50% in size. Summed up:
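NIH/3T3-derived 3T3 Gli1-Luc cells (stable Gli1-responsive firefly luciferase reporter) were seeded, rested 4 hr at 37 C/5% CO2, then exposed to compounds in DMSO for 24 hr; viability was read by CellTiter-Fluor fluorescence in the same wells.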

The nature of test [8]: qHTS assay to identify small molecule antagonists of the sonic hedgehog signaling (Shh) pathway - cell viability counter screen (AID 1259367). Further: nearly all actives have a fitted effect of over 55% in size. An outline of the steps:
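Viability was read by CellTiter-Fluor fluorescence in the same wells, reagent added 23 hr into compound treatment and incubated 1 hr at 37C. The 3T3 Gli1-Luc reporter cells (2,000/well) received conditioned medium after compound and ran 24 hr.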

The nature of test [9]: qHTS assay to identify small molecule agonists of the sonic hedgehog signaling (Shh) pathway (AID 1259368; calls by dose curve; further: series mostly up to about 92 µM; nearly all actives have a fitted effect of over 15% in size). An outline of the steps:
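Read-out: firefly luciferase luminescence from a Gli1 response element reporter stably integrated in NIH/3T3-derived 3T3Gli1-Luc cells, measured 30 min at room temperature after reagent addition. Compound exposure lasted 24 hr at 37 C, 5% CO2.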

Test [10] can be described thus: qHTS assay to identify small molecule phospholipidosis (PLD) inducers (AID 1259344; active means well fitted curve in the direction sought with a large enough effect; an effect the other way counts as inactive or inconclusive). Summed up: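 Phospholipid accumulation was scored by imaging: fixed, Hoechst-counterstained HepG2 cells stained with LipidTOX Red after 24 h compound exposure at 37 C. Read-outs were pit count and pit intensity per well or per cell, with amiodarone and DMSO controls.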
On the % scale 0 is the no-effect control and ±100 the full control effect.

Sequence of Estrogen receptor (Homo sapiens) (P03372 whole entry, looked up): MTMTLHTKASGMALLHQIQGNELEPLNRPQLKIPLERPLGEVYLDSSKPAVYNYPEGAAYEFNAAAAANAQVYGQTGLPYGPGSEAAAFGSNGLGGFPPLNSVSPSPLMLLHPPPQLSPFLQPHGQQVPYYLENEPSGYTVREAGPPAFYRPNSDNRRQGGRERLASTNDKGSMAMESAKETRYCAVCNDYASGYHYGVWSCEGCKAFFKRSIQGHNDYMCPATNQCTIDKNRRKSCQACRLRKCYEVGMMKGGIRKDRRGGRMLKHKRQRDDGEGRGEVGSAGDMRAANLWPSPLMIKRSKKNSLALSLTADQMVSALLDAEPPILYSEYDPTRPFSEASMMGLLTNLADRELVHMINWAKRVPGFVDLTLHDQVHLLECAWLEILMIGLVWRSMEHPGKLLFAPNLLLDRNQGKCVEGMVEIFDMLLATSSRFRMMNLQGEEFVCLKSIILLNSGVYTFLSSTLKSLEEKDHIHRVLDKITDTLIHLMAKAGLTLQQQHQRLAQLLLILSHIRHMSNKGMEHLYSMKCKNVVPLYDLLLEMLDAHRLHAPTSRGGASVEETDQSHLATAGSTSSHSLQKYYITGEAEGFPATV
Sequence of Androgen receptor (Homo sapiens) (P10275 whole entry, looked up): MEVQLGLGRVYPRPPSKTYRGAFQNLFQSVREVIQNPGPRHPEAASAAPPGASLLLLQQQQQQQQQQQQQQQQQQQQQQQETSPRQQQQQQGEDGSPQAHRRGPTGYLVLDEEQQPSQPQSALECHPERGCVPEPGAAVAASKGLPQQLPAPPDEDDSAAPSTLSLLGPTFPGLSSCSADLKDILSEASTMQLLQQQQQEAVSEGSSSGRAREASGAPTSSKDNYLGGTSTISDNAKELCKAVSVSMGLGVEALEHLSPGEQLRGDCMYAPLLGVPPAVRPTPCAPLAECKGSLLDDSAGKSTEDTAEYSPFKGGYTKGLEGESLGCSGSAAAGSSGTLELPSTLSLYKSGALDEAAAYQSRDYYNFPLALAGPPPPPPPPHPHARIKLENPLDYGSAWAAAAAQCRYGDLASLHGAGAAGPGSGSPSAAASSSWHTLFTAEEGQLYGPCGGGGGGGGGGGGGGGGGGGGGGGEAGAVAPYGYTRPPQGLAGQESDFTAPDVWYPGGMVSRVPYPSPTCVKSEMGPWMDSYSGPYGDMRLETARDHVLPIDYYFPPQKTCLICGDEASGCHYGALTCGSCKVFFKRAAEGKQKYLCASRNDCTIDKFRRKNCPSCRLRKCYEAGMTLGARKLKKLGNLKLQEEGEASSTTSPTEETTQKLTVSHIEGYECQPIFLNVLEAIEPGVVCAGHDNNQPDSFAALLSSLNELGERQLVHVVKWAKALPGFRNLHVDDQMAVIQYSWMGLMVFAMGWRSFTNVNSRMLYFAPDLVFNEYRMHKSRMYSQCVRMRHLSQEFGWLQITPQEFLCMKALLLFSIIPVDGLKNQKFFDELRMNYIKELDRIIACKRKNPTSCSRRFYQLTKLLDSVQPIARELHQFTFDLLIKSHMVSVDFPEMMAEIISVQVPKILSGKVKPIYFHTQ

In the case of `CC(C)(C)c1cccc(O)c1`, the Potency result in [1], in test [3], in test [4], in test [5], in [7] and in test [8] was “inactive” throughout. Further, the result in test [2] and in test [6] was inactive.

With `COC(=O)/C=C(/C)N`, the Potency result in test [1], in test [3], in test [4], in [5], in [7] and in test [8] was “inactive” in each case. Also, the Potency result in [9] was “inactive”. Besides, the result in [2] and in test [6] was inactive.

For `CCCOc1ccc2c(c1)CC[C@@H]1[C@@H]2CC[C@]2(C)C(OC)CC[C@@H]12` (stereo not given in full), the Potency result in test [1], in [4], in test [5], in [7] and in [8] was “inactive” throughout. Besides, the outcome in test [2] and in test [6] was inactive. In addition, the Potency in test [3] was 13.3 µM (active).

Consider `C[C@@H]1CN(c2c(F)c(F)c3c(=O)c(C(=O)O)cn(C4CC4)c3c2F)C[C@H](C)N1`, for which the values for the activity change, negative = cytotoxicity in test [1] and in test [6] were 13.3% [at 19 µM] and -3.08% [at 19 µM], respectively. Besides, the viability change, negative = cytotoxic in test [2] is 2.13% [at 19 µM]; in [7] it was 6.74% [at 19 µM]. In addition, the Potency result in test [3] is “inactive”. Further, the activity change, negative = inhibition is 0.469% [at 19 µM] in test [4] and -5.53% [at 19 µM] in test [5]. Besides, the molecule was classed as inactive in [10]. Besides, the activity change in test [9] was 3.53% [at 18.9 µM, hits give high values].

`C[C@@H](N)C(=O)O`: the Potency result in test [1], in [3], in [5], in test [7] and in test [8] was “inactive” each time. The result in [2], in test [10] and in test [6] was inactive.

Regarding `CC(=O)O[C@H]1CC[C@@]2(C)C(=CC[C@@H]3[C@@H]2CC[C@]2(C)C(C(C)=O)=CC[C@@H]32)C1`, the Potency entry in test [1], in test [4], in test [5], in test [8] and in [9] was “inactive” in each case. The outcome in [2] and in test [6] was inactive. In addition, the Potency in test [3] was 11.9 µM (active).

With `Cc1ccsc1C(=CCCN1CCC[C@@H](C(=O)O)C1)c1sccc1C`, the Potency result in [1], in test [3], in [4], in test [5], in test [7] and in test [8] was “inactive” in each case. Besides, the Potency entry in [9] was “inactive”. In addition, the result in test [2], in [10] and in [6] was inactive.

Turning to `Cc1cc2nc(N)sc2cc1C`, the Potency result in test [1], in [3], in [7] and in test [8] was “inactive” in each case. Moreover, the result in [2] and in [6] was inactive. Also, the Potency in [5] was 0.276 µM (active).

In the case of `NC(=O)NS(=O)(=O)c1ccc(Cl)cc1`, the Potency entry in test [1], in test [3], in [4], in [5], in test [7] and in test [8] was “inactive” each time. Also, the Potency entry in [9] is “inactive”. The result in test [2] and in test [6] was inactive.

Regarding `CN1CCN(N)CC1`, the Potency entry in [1], in test [3], in test [4], in [5], in [7] and in test [9] was “inactive” throughout. Also, the result in [2] and in test [6] was inactive.

Take `CCCCc1ccc2nc(NC(=O)OC)[nH]c2c1`: the Potency result in [1], in test [3], in test [4], in [7] and in [9] was “inactive” in each case. Further, the outcome in test [2], in test [10] and in test [6] was inactive. The Potency in [5] is 10.6 µM (active).

`Cc1ncc(CO)c(CN)c1O`: the Potency result in test [1], in test [3], in test [4], in test [5], in [7] and in [8] was “inactive” throughout. The Potency result in [9] is “inactive”. The result in test [2], in test [10] and in [6] was inactive.

Turning to `COC(C)CCO` (stereo not given), the Potency result in [1], in [3], in test [5], in [7], in test [8] and in [9] was “inactive” throughout. Moreover, the result in [2] and in test [6] was inactive.

In the case of `CC(Oc1c(Cl)cccc1Cl)C1=NCCN1` (stereo not given), the Potency result in [1], in test [3], in test [5], in [7] and in test [9] was “inactive” in each case. Further, the outcome in test [2] and in [6] was inactive.

As to `OCCN(CCO)c1ccccc1`, the Potency result in [1], in [3], in [4], in [5], in test [7] and in test [8] was “inactive” throughout. For the same molecule, the outcome in test [2] and in test [6] was inactive.

Consider `NCCCN1CCN(CCCN)CC1`, for which the Potency entry in test [1], in [3], in test [4], in test [5], in test [8] and in test [9] was “inactive” each time. For the same molecule, the result in [2] and in test [6] was inactive.

Take `COC(=O)C(C)O` (stereo not given): the Potency entry in test [1], in test [3], in test [4], in test [5], in test [7] and in [8] was “inactive” each time. For the same molecule, the Potency entry in test [9] is “inactive”. Also, the result in test [2] and in test [6] was inactive.

For the molecule `CC(C)c1ccccc1`, the Potency result in test [1], in test [3], in test [4], in [5], in [7] and in [8] was “inactive” throughout. In [9], the Potency result was “inactive”. The outcome in [2] and in test [6] was inactive.

As for `Cc1c(C(=O)NCCO)[n+](=O)c2ccccc2n1[O-]`, the Potency entry in [1], in test [3], in [5], in test [7], in test [8] and in test [9] was “inactive” throughout. Further, the result in [2], in test [10] and in test [6] was inactive.

`Nc1cccc(S(=O)(=O)O)c1`: the Potency result in test [1], in test [3], in test [4], in [5], in [7] and in test [8] was “inactive” throughout. For the same molecule, in test [9], the Potency entry is “inactive”. Moreover, the outcome in test [2] and in [6] was inactive.

As to `N#CSCC(=O)O`, the Potency result in [1], in [3], in test [4], in test [5], in [7] and in test [9] was “inactive” in each case. Besides, the result in test [2] and in [6] was inactive.

For the molecule `O=Cc1ccc(O)c(O)c1O`, the Potency result in test [1], in test [3] and in test [5] was “inactive” in each case. In addition, the outcome in [2] and in [6] was inactive.

On to `CC1=C(CC(=O)O)c2cc(F)ccc2/C1=C\c1ccc(S(C)(=O)=O)cc1`, for which the Potency result in [1], in test [3], in test [4], in [5] and in [9] was “inactive” in each case. Further, the result in test [2], in test [10] and in [6] was inactive.

Take `CCOC(=O)c1cc(=O)c2c(OCC(COc3cccc4oc(C(=O)OCC)cc(=O)c34)OC(=O)[C@@H](N)CCCCN)cccc2o1`: the Potency result in [1], in [3], in test [4], in test [5], in test [7] and in test [8] was “inactive” throughout. Further, the Potency entry in test [9] is “inactive”. The result in test [2] and in test [6] was inactive.
